Source: PubChem (several laboratories)
In the library only some 1.1% were active in any assay of this set; here they are far more common.
VLA-4 inh – inhibition in a human VLA-4 binding assay; VLA-4 expressing cells, ligand binding flow cytometry; 330,000 compounds, 0.2% hits; inhibition, % (about 7 µM as worked out from the volumes in the protocol); P13612; in the data active = inhibition above about 50%
AI-2 QS mod – Vibrio harveyi AI-2 quorum sensing modulation | Vibrio harveyi JMH597 AI-2 luminescence/OD600 ratio, 9 h; hits give low values; strain lacks LuxN and CqsS sensors; 0 = neutral-control median | activity change, % at 7.5 µM | 300,000 compounds, 0.4% hits | AID 2094; in the data active = activity change below about -75%, passing the limit was not always enough;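 note: luminescence divided by OD600 gain over 9 h not by final OD600 alone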
DSG3 Ab inh – human desmoglein-3 autoantibody binding inhibition | binding (percent of control), % at 10 µM | P32926 | DSG3-coupled beads, scFv-anti-DSG3-GFP binding, flow cytometry; hits give low values | 310,000 compounds, 0.48% hits;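 active = binding more than 3 SD below its plate's average and above zero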;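 note: hits lower antibody fragment binding to DSG3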
Target sequence (P32926 whole entry, looked up, the tested form may be a part): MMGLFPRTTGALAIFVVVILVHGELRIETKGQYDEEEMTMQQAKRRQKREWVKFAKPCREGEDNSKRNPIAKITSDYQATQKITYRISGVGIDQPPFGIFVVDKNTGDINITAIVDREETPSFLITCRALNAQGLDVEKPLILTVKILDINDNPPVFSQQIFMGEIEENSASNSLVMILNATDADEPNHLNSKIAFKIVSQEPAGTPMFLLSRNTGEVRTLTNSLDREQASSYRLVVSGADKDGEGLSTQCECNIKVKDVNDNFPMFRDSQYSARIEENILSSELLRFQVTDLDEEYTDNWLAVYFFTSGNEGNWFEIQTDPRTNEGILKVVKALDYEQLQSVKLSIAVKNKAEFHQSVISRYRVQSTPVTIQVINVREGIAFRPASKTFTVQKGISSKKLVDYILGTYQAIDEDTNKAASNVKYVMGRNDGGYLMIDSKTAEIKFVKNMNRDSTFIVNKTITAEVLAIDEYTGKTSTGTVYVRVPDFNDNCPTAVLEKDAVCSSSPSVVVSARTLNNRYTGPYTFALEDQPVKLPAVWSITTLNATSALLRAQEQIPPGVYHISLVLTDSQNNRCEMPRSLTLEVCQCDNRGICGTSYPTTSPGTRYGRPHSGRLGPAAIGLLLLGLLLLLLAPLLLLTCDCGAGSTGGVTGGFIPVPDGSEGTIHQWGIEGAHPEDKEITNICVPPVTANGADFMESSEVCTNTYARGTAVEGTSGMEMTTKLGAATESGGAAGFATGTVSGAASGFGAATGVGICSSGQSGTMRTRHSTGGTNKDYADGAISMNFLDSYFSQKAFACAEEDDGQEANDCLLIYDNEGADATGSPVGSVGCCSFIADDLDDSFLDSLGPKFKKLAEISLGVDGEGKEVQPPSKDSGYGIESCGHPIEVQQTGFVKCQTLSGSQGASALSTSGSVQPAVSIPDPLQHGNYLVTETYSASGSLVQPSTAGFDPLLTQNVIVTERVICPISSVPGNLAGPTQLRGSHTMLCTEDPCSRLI
NTR1 agonist – activates human neurotensin receptor 1; P30989; NTR1-U2OS beta-arrestin-GFP spot imaging, agonist mode; activation, % at 20 µM; 330,000 compounds, 0.17% hits; AID 493036;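 active = activation at or above 40% of the spot to cytoplasm intensity ratio, with at least 20 cells analyzed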;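 note: 0% = DMSO without peptide and 100% = 100 nM NTR1 peptide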
Starred values were filed as active, the others as inactive; i = inactive; x = no result shown.

SMILES | VLA-4 inh | AI-2 QS mod | DSG3 Ab inh | NTR1 agonist
COc1ccccc1NC(=O)c1ccc([N+](=O)[O-])o1 | -4 | -87* | 104 | 3
Cc1ccc(C(=O)N/N=C\c2ccc(-c3ccc(Cl)cc3)o2)cn1 | -2 | 2 | 92* | 3
COCCn1c(=NC(=O)CCS(=O)(=O)c2ccccc2)sc2cc(C(=O)OC)ccc21 | 9 | 4 | -9.8* | 0
COc1ccc(N(CC(=O)Nc2ccc(F)c(Cl)c2)S(=O)(=O)c2c(C)noc2C)cc1 | 3 | 4 | 6.0* | 10
Clc1ccc(-c2noc(CCCOc3ccccc3)n2)cc1 | 3 | 18 | 102 | 6
Cc1cc(C(=O)NNC(=O)c2ccc(Cl)c(S(N)(=O)=O)c2)c(C)o1 | 6 | x | 130 | 2
Cc1ccc(N2C(=O)/C(=C/c3cccnc3)SC2=S)cc1 | 3 | 8 | 88* | -1
O=S(=O)(Nc1ccc(S(=O)(=O)Nc2ncccn2)cc1)c1ccccc1 | -1 | 6 | x | -1
COC(=O)CCC(=O)Nc1ccc(N=Nc2ccccc2)cc1 | 9 | 10 | -11* | 3
COc1ccc(OC)c(/C=N/NC(=O)C(=O)N/N=C/c2cc(OC)ccc2OC)c1 | 8 | 9 | 54* | x
COc1ccc(C(=O)CSc2nc(=O)n3ccc(C)cc3n2)cc1 | x | x | 57* | x
CCN(CC(=O)Nc1c(F)cccc1F)C(=O)c1ccc(OCc2c(C)noc2C)cc1 | 12 | x | x | -1
O=C(NNC(=S)NC(=O)c1cccs1)c1ccc(O)cc1 | 19 | -34 | 113 | -1
C/C(=N\NC(=O)c1ccccc1Cl)c1ccccn1 | -1 | 4 | 61* | 5
CCOC(=O)C1=C(COC(=O)CNS(=O)(=O)c2ccc(C)c(C)c2)NC(=O)NC1C (stereo unspecified) | x | x | 103 | x
CCN(CC)C(=O)C1=C(C)N(Cc2ccc(OC)cc2)C(=O)C(CC(=O)NC2CCCCC2)C1 (stereo unspecified) | x | x | 106 | x
COc1ccccc1C(=O)Nc1c2c(nn1-c1cccc(C)c1C)CS(=O)(=O)C2 | 8 | 16 | 32* | 0
CC(=O)Nc1cccc(N=NN2CCOCC2)c1 | 1 | 28 | 102 | 0
c1ccc(CN2CCN(c3nc(NCc4ccco4)c4ccccc4n3)CC2)cc1 | -1 | 19 | 103 | 44*
COc1ccc(NC(=O)N(C)C[C@H]2Oc3ccc(NC(=O)NC4CCCCC4)cc3C(=O)N([C@H](C)CO)C[C@@H]2C)cc1 | 9 | x | 99 | 3
O=C(O)C1Nc2c(O)cc(Cl)c([N+](=O)[O-])c2C2C=CCC12 (stereo unspecified) | 1 | 55 | 66* | -1
CCOc1ccc(N(CC(=O)Nc2ccc(CC)cc2)S(=O)(=O)c2c(C)[nH]c(=O)[nH]c2=O)cc1 | 10 | 23 | x | 2
O=C(Nc1ccc(Cl)cc1)Nc1ccc(S(=O)(=O)Nc2ncccn2)cc1 | 23 | 10 | 99 | 2
COc1ccc(-c2cn3c(C)c(C(=O)N4CCN(c5ccccc5F)CC4)sc3n2)cc1 | 18 | 25 | 111 | 2
CCOC(=O)c1c(NC(=O)COC)sc(C(C)=O)c1C | 5 | 0 | 98 | 2
SMILES | VLA-4 inh | AI-2 QS mod | DSG3 Ab inh | NTR1 agonist
Cc1cccc(OC(=O)NCCOC(=O)N(O)c2ccc(Cl)cc2)c1 | 6 | 1 | -26* | 5
CC(=O)Nc1ccc(N=NN2CCOCC2)cc1 | 8 | -88* | 106 | 0
COc1ccc(C(=O)Nc2cc(C)c3c(=O)oc4ccccc4c3n2)cc1 | -38 | 16 | -3.5* | 7
c1ccc(-c2cccc(-c3ccccn3)n2)nc1 | 20 | -89* | 101 | -1
CC(C)COC(=O)N(C)C[C@@H]1OCc2cnnn2CCCC(=O)N([C@@H](C)CO)C[C@H]1C | x | x | 103 | x
COc1cc(/C=N/NC(=O)c2nnn(-c3nonc3N)c2C)ccc1OCc1ccc(Cl)cc1 | x | x | 95 | x
Clc1ccc2nc(CSc3nnc(-c4c[nH]c5ccccc45)o3)cn2c1 | x | x | 42* | x
CC(=O)Nc1nc2[nH]ccc2c(=O)[nH]1 | x | x | 105 | x
Cc1cc(Br)ccc1NC(=O)CNC(=O)CN(C)C1CCS(=O)(=O)C1 (stereo unspecified) | x | x | 94 | 0
O=C(CCC(=O)N1CCCCC1)Nc1ccc(Cl)c(Cl)c1 | 4 | -78* | 108 | 1
COc1ccc2[nH]c3c(c2c1)CCN1C(=O)C(CC(=O)NCc2cccc(C(F)(F)F)c2)C[C@H](C(=O)N2CCCCC2)[C@@]31C (stereo partly specified) | x | x | 79* | 3
O=C(CCCCCCCC(=O)c1ccccc1)c1ccccc1 | 1 | 7 | 101 | 0
O=C(CN1C(=O)NC2(CCCCCCC2)C1=O)NCc1ccccc1Cl | 1 | x | 114 | 0
CN(C)c1ccc(/C=C/c2ccc3ccccc3[n+]2C)cc1 | i | -92* | 94 | 4
Cc1ccccc1C(=O)Nc1nnc(S(=O)(=O)N2CCCCCC2)s1 | 4 | 42 | -6.6* | 1
CCCc1cc(=O)oc2cc(OCC(=O)NCc3cccs3)ccc12 | 3 | 12 | 46* | -1
CCN1CCN(C(=O)c2ccc(CS(=O)Cc3ccc(C)cc3)o2)CC1 (stereo unspecified) | 9 | 18 | 74* | 2
O=C(Cn1nc(C(=O)O)c2ccccc2c1=O)Nc1ccc(Cl)c(S(=O)(=O)N2CCOCC2)c1 | 0 | x | 69* | 2
COc1cc(CN2CCC(C(=O)NCC(C)(C)CN(C)C)CC2)ccc1OCc1ccccc1 | 0 | 7 | 107 | 0
Cc1nn(-c2cccc(C(F)(F)F)c2)c(=O)c2ccccc12 | -26 | 27 | 94* | 2
C[C@@H]1CN([C@@H](C)CO)S(=O)(=O)c2ccc(Br)cc2O[C@@H]1CN(C)C(=O)C1CC1 | x | x | 84* | x
CCOC(=O)Nc1sc(NS(=O)(=O)c2ccc(C)cc2)nc1C | 4 | 5 | 73* | 1
O=C(CSc1nc(-c2ccccc2)cc(=O)[nH]1)NCc1ccc2c(c1)OCO2 | 4 | 23 | 68* | -4
CC1CCCCN1C(=O)Cn1c(=O)oc2ccccc21 (stereo unspecified) | -5 | 17 | 99 | -1
CC(=O)Nc1ccc(C(=O)OCC(=O)NC2CCCCCC2)cc1 | x | x | 100 | x
SMILES | VLA-4 inh | AI-2 QS mod | DSG3 Ab inh | NTR1 agonist
O=C(NC(=S)NC12CC3CC(CC(C3)C1)C2)c1ccc(F)cc1 | 8 | x | x | 6
Cc1ccc(-n2nc(-c3ccco3)cc2C(=O)O)c(C)c1 | x | 1 | 60* | x
O=C(CCc1ccccc1)Nc1ccccc1 | 1 | -65 | 90 | 0
CSCCC(C)N1CCC(Oc2ccc(C(=O)NCc3ccccn3)cc2)CC1 (stereo unspecified) | x | x | 101 | x
O=C1COc2ccc(C(=O)COC(=O)CCSc3ccccc3)cc2N1 | 5 | -26 | 73* | 0
CCc1ccc(/C=C2\SC(=S)N(CCCC(=O)Nc3cc(C)on3)C2=O)cc1 | x | x | 100 | x
O=C(C[C@H]1C[C@@H]2c3cc(NS(=O)(=O)c4ccccc4)ccc3O[C@@H]2[C@H](CO)O1)N1CCOCC1 | x | x | 96 | x
